Screening data: PubChem, The Scripps Research Institute Molecular Screening Center
hgDAF12 agonist = activates the H. glycines DAF-12 receptor ligand-binding domain; HEK293 GAL4-hgDAF12 UAS-luciferase reporter, agonist luminescence; normalized to butyrate control; activation, % at 6.8 µM; hit rate 1.8% among 370,000; AID 687014;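 active = activation above a cutoff set at the mean of all screened compounds plus 3 SD, cut at about 10% in these data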;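 note: 0% = DMSO wells and 100% = sodium butyrate wells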
ssDAF-12 act = S. stercoralis DAF-12 activation, primary screen; HEK293 ssDAF-12/GRIP1 lit1-tk-luc reporter, luminescence; % of 3 µM dafachronic acid response; activation, % at 6.8 µM; hit rate 1% among 370,000;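 active = activation above the mean over all tested compounds plus 3 SD, cut at about 0.9% in these data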;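 note: 0% = DMSO-only wells and 100% = 3 µM delta7-dafachronic acid wells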
DAX1 inh-1 = inhibitors of DAX1 repression of SF-1 activated StAR promoter | hit rate 1.1% among 370,000 | inhibition, % at 6.8 µM | AID 652010 | HEK293T StAR-luciferase reporter, SF-1/DAX-1 repression relief;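 active = inhibition above the mean over all tested compounds plus 3 SD, cut at about 3.6% in these data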;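 note: 0% = DAX-1 cells with DMSO and 100% = cells lacking DAX-1 with DMSO; higher inhibition means more luminescence from relief of DAX-1 repression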
AHR activator = activates the human aryl hydrocarbon receptor | P35869 | AHR-responsive luciferase reporter cells, luminescence | activation, % at 5 µM | hit rate 2.5% among 320,000; in the data active = activation above about 47%;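 note: 0% = vehicle wells and 100% = reference agonist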
Target sequence (P35869 whole entry, looked up): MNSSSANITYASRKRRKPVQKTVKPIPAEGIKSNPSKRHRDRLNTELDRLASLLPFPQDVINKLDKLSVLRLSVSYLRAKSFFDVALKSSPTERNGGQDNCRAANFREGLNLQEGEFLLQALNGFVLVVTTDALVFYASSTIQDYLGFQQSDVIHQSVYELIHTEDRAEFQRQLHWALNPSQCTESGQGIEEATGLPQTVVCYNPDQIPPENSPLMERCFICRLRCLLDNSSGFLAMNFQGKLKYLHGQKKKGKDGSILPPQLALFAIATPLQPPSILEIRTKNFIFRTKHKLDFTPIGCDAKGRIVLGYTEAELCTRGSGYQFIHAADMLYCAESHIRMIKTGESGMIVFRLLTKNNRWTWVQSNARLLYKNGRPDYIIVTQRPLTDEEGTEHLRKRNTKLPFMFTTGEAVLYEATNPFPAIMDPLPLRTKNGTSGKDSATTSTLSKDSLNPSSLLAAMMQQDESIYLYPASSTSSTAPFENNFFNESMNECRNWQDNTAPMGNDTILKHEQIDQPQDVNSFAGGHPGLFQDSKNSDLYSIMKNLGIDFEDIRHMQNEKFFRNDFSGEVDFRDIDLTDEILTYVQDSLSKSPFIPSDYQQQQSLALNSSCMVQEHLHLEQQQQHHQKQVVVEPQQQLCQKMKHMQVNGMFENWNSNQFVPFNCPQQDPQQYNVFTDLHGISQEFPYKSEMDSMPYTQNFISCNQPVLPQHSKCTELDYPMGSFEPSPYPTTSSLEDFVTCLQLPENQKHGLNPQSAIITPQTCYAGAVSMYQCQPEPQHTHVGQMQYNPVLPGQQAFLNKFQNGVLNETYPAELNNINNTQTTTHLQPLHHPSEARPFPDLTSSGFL
hcDAF12 agonist = H. contortus DAF-12 activation, primary screen | HEK293 hcDAF-12 lit1-tk-luc reporter, luminescence; 0% DMSO, 100% Δ7-dafachronic acid | activation, % at 6.8 µM | hit rate 1.4% among 370,000 | AID 652067;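 active = activation above the mean of all tested compounds plus 3 SD, cut at about 5.5% in these data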;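 note: 100% = response to 3 µM Δ7-dafachronic acid high control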
DAX1 inh-2 = NR0B1 (DAX1) inhibition | AID 504766 | HEK293 Gal4-DAX1 luciferase reporter, luminescence | inhibition, % at 6.75 µM | P51843 | hit rate 0.99% among 340,000;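 active = inhibition above the mean over all tested compounds plus 3 SD, cut at about 4.2% in these data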;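 note: 0% = DAX1-transfected cells with DMSO and 100% = empty-vector control cells with DMSO; inhibition shows as a rise in luminescence from relieved DAX1 repression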
DAX1 inh confirm = NR0B1 (human) inhibition, confirmation; hit rate 87% among 2,400; inhibition, % at 6.8 µM; HEK293T StAR-promoter luciferase reporter, SF-1/DAX-1 repression; shares compounds with DAX1 inh-1; AID 652134;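 active = inhibition above the average of every tested compound plus 3 SD, cut at about 3.8% in these data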;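 note: 0% = DAX-1 cells with DMSO and 100% = no DAX-1 control cells with DMSO; active compounds raise luminescence by relieving repression of the StAR reporter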
SF1 mutant ctr = counter-screen for DAX1 inhibitors: nonselective inhibitors with SF-1 AF2 mutant; AID 652136; hit rate 78% among 2,400; inhibition, % at 6.8 µM; HEK293 StAR-luciferase, luminescence; shares compounds with DAX1 inh-1;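 active = inhibition above the mean of all tested compounds plus 3 SD, cut at about 3% in these data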;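 note: 0% = DAX-1 transfected cells with DMSO and 100% = cells without DAX-1 with DMSO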
LXR ag = activates human LXR-beta, counter-screen for hcDAF-12 agonists; HEK293 Gal4-LXR tk-luc reporter, luminescence, 24 h; normalized: DMSO 0%, positive control 100%; shares compounds with hcDAF12 agonist; 3,400 tested, under 10 active; AID 743027; activation, % at 6.8 µM;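 active = mean percent activation of the reporter above a cutoff set as the average over tested compounds plus their standard deviation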
hcDAF12 ag = hcDAF-12 agonism, confirmation assay | shares compounds with hcDAF12 agonist | HEK293 hcDAF-12 lit1-tk-luc reporter, luminescence; % of Δ7-dafachronic acid response | activation, % at 6.8 µM | hit rate 61% among 3,400;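 active = mean activation across triplicate tests above the threshold derived from the earlier primary screen, cut at about 5.5% in these data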;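 note: 0% = DMSO only wells and 100% = 3 µM Δ7-dafachronic acid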
hgDAF12 ag = confirmation of H. glycines DAF-12 agonists; shares compounds with hgDAF12 agonist; HEK293 GAL4-hgDAF12 luciferase reporter, agonist mode; percent of butyrate response; activation, % at 6.8 µM; hit rate 80% among 3,300; AID 743050;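 active = mean activation over triplicate wells above the hit cutoff derived from the earlier primary screen, cut at about 11% in these data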;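 note: 0% = DMSO low control and 100% = 2 mM sodium butyrate high control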
LXR ag 2 = activates human LXR-beta, counter-screen for DAF-12 agonists. shares compounds with hgDAF12 agonist. HEK293 Gal4-LXR luciferase reporter, 24 h. activation, % at 6.8 µM. 3,300 tested, under 10 active;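 active = mean activation of the triplicate above a set limit carried over from the primary screen, none filed active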
* marks the source's active call; other numbers are inactive results; nt = no result shown. An excerpt weighted towards active compounds, which were near 5.7% of everything screened.

SMILES	hgDAF12 agonist	ssDAF-12 act	DAX1 inh-1	AHR activator	hcDAF12 agonist	DAX1 inh-2	DAX1 inh confirm	SF1 mutant ctr	LXR ag	hcDAF12 ag	hgDAF12 ag	LXR ag 2
Cc1ccc(N=Nc2c(O)ccc3n[nH]nc23)cc1	7.2	-0.9	0.2	nt	2.9	0.2	nt	nt	nt	nt	nt	nt
C/C(=N\NC(=O)c1ccncc1)c1ccc(NC(=O)c2ccc(Cl)cc2)cc1	17.2*	-0.5	7.5*	2.2	1.4	2.2	3.1	2.9*	nt	nt	4.3	0.1
COc1cccc(NC(=O)c2ccc3c(c2)CCCC3)c1	17.4*	1.2*	17.9*	-3.8	7.9*	0.5	13.4*	8.2*	1.5	5.4	17.9*	1.1
Cc1cccc(-n2ncc3c(N4CCCC4)ncnc32)c1	17.6*	0.7	7.4*	-8.0	5.3	-1.5	15.6*	6.9*	nt	nt	15.7*	0.9
COC(=O)C(C)Oc1ccc(-c2nccc(-c3cccs3)n2)cc1 (stereo not drawn)	5.6	-0.7	0.5	16.5	-0.5	0.2	nt	nt	nt	nt	nt	nt
O=C1C2C3C=CC(C3)C2C(=O)N1c1ccccc1OS(=O)(=O)c1ccccc1 (stereo not drawn)	-1.7	-1.1	0.1	1.4	-2.5	-1.3	nt	nt	nt	nt	nt	nt
Cc1ccc2c(c1)C(=O)CC(c1ccccc1)S2 (stereo not drawn)	19.5*	1.5*	19.0*	nt	7.7*	3.2	12.6*	7.4*	1.5	6.5*	18.7*	0.9
COc1ccc(C(=O)/C=C/Nc2cccc(O)c2)cc1	18.6*	1.2*	6.0*	2.4	8.2*	-1.3	13.9*	8.1*	2.4	12.1*	26.7*	1.7
COc1ccc2nc(Nc3ccccc3)sc2c1	26.1*	-0.2	7.3*	5.7	4.8	3.5	11.6*	9.5*	nt	nt	13.9*	0.6
CCc1ccc(CNCCNC(=O)c2ccco2)cc1	14.9*	0.4	5.8*	nt	1.6	-0.2	4.9*	2.9*	nt	nt	0.9	0.1
CCNC(=O)c1sc(=S)n(-c2ccc(C)cc2)c1N	-0.4	-1.5	-0.5	0.5	-1.7	2.5	nt	nt	nt	nt	nt	nt
COc1ccccc1N1C(=O)c2ccccc2NC1c1ccncc1 (stereo not drawn)	-1.8	-0.8	0.6	-0.6	-1.5	0.1	nt	nt	nt	nt	nt	nt
CCC(C)N(C(=O)CSc1nnc(C)n1C)C1CCS(=O)(=O)C1 (stereo not drawn)	3.1	-0.7	1.1	-2.9	-0.2	0.5	nt	nt	nt	nt	nt	nt
Cc1ccc(NC(=O)C(=O)Nc2ccc(C)cn2)nc1	3.7	-1.1	1.1	-3.4	-0.3	0.1	nt	nt	nt	nt	nt	nt
C/C(=N\NC(=O)c1ccc(Cl)cc1)c1ccccn1	-0.9	-0.6	0.6	4.7	-0.3	1.9	nt	nt	nt	nt	nt	nt
O=c1[nH]c(=O)n(C2CC(O)C(CO)O2)cc1I (stereo not drawn)	14.9*	-0.9	13.3*	nt	4.2	4.2	22.8*	9.3*	nt	nt	16.1*	0.1
COc1ccc(C(=O)N/N=C/c2ccccn2)cc1	13.5*	-0.5	4.5*	nt	1.4	0.2	6.6*	4.1*	nt	nt	12.9*	0.5
OCCCc1nc2n(n1)C(c1cccs1)C=C(c1ccc(Br)cc1)N2 (stereo not drawn)	nt	nt	nt	-12.3	nt	nt	nt	nt	nt	nt	nt	nt
CC(C)CC1(C)N=C(c2ccccc2)C(=S)N1 (stereo not drawn)	-1.2	-1.2	-0.2	-1.5	-0.1	2.9	nt	nt	nt	nt	nt	nt
COCCNC(=O)c1ccc2ccccc2n1	1.8	-0.1	1.3	18.1	2.4	0.6	nt	nt	nt	nt	nt	nt
CCOc1ccccc1NC(=O)C(=O)N/N=C/c1cc(Br)ccc1O	0.7	-1.1	-0.5	6.7	-0.7	0.7	nt	nt	nt	nt	nt	nt
c1ccc(-c2cccc3[nH]cc(-c4ccccc4)c23)cc1	-0.7	-1.1	-0.2	nt	-1.3	nt	nt	nt	nt	nt	nt	nt
O=Nc1c2cc3ccccc3[nH]c-2c2ccccc12	23.1*	1.1*	7.7*	nt	10.3*	0.3	9.8*	8.4*	2.5	11.5*	23.0*	1.4
O=C(Nc1ccc2ccccc2c1)c1ccccc1Cl	13.6*	2.3*	13.0*	nt	9.3*	2.3	16.9*	9.2*	1.9	7.7*	22.1*	1.1
COc1ccc(NC(=O)c2cc3ccccc3oc2=O)cc1	22.7*	1.1*	6.7*	nt	5.8*	0.8	3.3	-0.7	nt	nt	10.2	0.6
SMILES	hgDAF12 agonist	ssDAF-12 act	DAX1 inh-1	AHR activator	hcDAF12 agonist	DAX1 inh-2	DAX1 inh confirm	SF1 mutant ctr	LXR ag	hcDAF12 ag	hgDAF12 ag	LXR ag 2
O=C(Cn1c(NCCCO)nc2ccccc21)c1ccc(Cl)cc1	-1.4	-1.3	0.4	4.7	-0.5	-1.9	nt	nt	nt	nt	nt	nt
O=C(NNS(=O)(=O)c1ccccc1Cl)c1nn(-c2ccc(F)cc2)ccc1=O	-1.1	-1.1	0.0	3.5	0.9	0.1	nt	nt	nt	nt	nt	nt
CCc1c(-c2ccc(OC)cc2)ncn1CCc1ccccc1OC	-4.9	-2.0	-2.5	nt	-3.5	nt	nt	nt	nt	nt	nt	nt
O=C(Nc1ncccc1O)c1ccc(OCC2CCCO2)cc1 (stereo not drawn)	27.7*	0.0	17.8*	0.0	5.0	2.3	13.7*	5.7*	nt	nt	26.9*	0.6
O=C(CC(=O)c1ccccn1)c1ccccc1	14.4*	0.5	6.0*	nt	3.9	3.6	8.6*	5.2*	nt	nt	15.7*	0.8
O=C(/C=C/c1ccc([N+](=O)[O-])cc1)Nc1ncc([N+](=O)[O-])s1	26.9*	0.7	7.4*	nt	11.7*	4.0	-5.5	-6.3	0.9	5.8*	5.6	0.7
COc1ccc(NC(=O)c2ccccc2)cc1	9.1	-0.8	2.1	1.1	2.1	1.6	nt	nt	nt	nt	nt	nt
Cc1ccccc1/C(=N\S(=O)(=O)c1ccc(Br)cc1)Nc1ccccc1	-1.3	-1.5	-1.1	nt	-1.5	-0.1	nt	nt	nt	nt	nt	nt
CC(C)CN1C(=O)C[C@]2(C(=O)N(C)c3ccc(NC(=O)c4cc(F)ccc4F)cc32)C1c1ccccc1 (stereo partly drawn)	1.0	-1.2	-1.1	nt	3.5	nt	nt	nt	nt	nt	nt	nt
